# Compound activity (PubChem)
# Many of the other results were omitted from the sample, so hits are more common in it than they were.
# mHTT-CaM PPI inh: mutant huntingtin-calmodulin interaction inhibitors – biochemical, AlphaScreen, primary screen. AID 1671202, 2021. inhibition, % at 15 µM. 3.6% of 190,000 active. AlphaScreen His-mHTT/GST-CaM binding, luminescence. P42858
# Pf apPOL inh: Pf-apPOL inhibitors, biochemical, fluorescence | Plasmodium falciparum apicoplast DNA polymerase (apPOL) | Recombinant Pf-apPOL, molecular beacon fluorescence, 1.5 h | inhibition, % at 10 µM | 0.25% of 210,000 active
# A number is an active result; 0 = inactive; - = no result given. No stated cut-off is given here; in the data, active means inhibition above about 50%; inactive means the rest.
SMILES,mHTT-CaM PPI inh,Pf apPOL inh
Cc1ccc(O)c(C(=O)CC(=O)c2cccc(F)c2)c1,0,0
C=CCSc1nnc2c(n1)OC(c1ccc(N(C)C)cc1)N(C(C)=O)c1ccccc1-2 (configuration not stated),64,0
O=[N+]([O-])c1cccc(CSc2ccc3nnc(-c4ccccn4)n3n2)c1,98,0
Cc1nn2c([N+](=O)[O-])c(C)[nH][n+]2c1C(=O)N1CCN(C)CC1,0,0
COCCN(CC1(C)CCOCC1)S(=O)(=O)c1ccccc1,0,0
CN(C)c1cccc(C(=O)NCc2nn(C)c3ccccc23)c1,0,0
COc1cccc(C2C=C(c3ccc(F)cc3)Nc3ncnn32)c1OC (configuration not stated),56,0
CCOc1cccc2nnc(NC(=O)c3ccc(C)cc3)n12,51,0
COCCN=C1Nc2ccccc2NC12CCCN(C(=O)Cc1ccc(Cl)cc1)C2 (configuration not stated),99.9,0
Cc1ccc(-n2ncc3c(=O)[nH]c(SCC(=O)Nc4ccc(Br)cc4)nc32)cc1,0,0
O=C1CSC(c2cn(-c3ccccc3)nc2-c2cccnc2)N1Cc1ccccc1 (configuration not stated),0,0
Cc1cccc(N=Cc2cc(I)cc(I)c2O)c1,0,0
COc1ccc(C2CC(c3ccc(Cl)cc3)Nc3nc(N)nn32)cc1OC (configuration not stated),0,0
Cc1noc(C)c1C1CCCN1C(=O)Cc1ccccc1Cl (configuration not stated),0,0
Cc1ccc(NC(=O)Cc2nc(-c3ccccc3)n[nH]2)c(C)c1,0,0
Cc1ccc2nc(/C(C#N)=C/C=C/c3ccco3)[nH]c2c1,67.2,0
Cc1ccc2nc(NC(=O)CSc3ccc(NC(=O)C4CC4)nn3)sc2c1,0,0
O=C(Cc1cccs1)Nc1nnc(-c2ccccc2Cl)o1,0,0
Cc1ccc2nc(/C(C#N)=C/c3ccc([N+](=O)[O-])o3)[nH]c2c1,0,0
Cc1ccc(C2CC(c3ccc(C)cc3C)=NN2C(=O)CN2CCOCC2)cc1 (configuration not stated),76,0
O=C1OCCN1C(=O)[C@H]1[C@H](c2ccc([N+](=O)[O-])cc2)C(c2cccc(Cl)c2)=NN1c1ccccc1,55,0
CCN1c2ccc(C)cc2C(=O)NC12CCN(C(=O)c1ccc3c(c1)OCO3)CC2,0,0
O=C1NC2=C(C(=O)c3ccccc32)C(c2ccccc2)N1 (configuration not stated),0,0
O=C(C1COC2(CCCCC2)N1C(=O)c1ccc(Cl)c(Cl)c1)N1CCCC1 (configuration not stated),0,0
CCOC1=NN(c2ccc([N+](=O)[O-])cc2)C(=O)/C1=C/c1ccccc1Cl,79.0,0
SMILES,mHTT-CaM PPI inh,Pf apPOL inh
COc1ccc(C2C3=C(CC(C)(C)CC3=O)N=C3c4ccccc4C(=O)C32)cc1OC (configuration not stated),64,0
O=C(NCCc1ccccc1)c1ccc(Cl)s1,0,0
O=c1[nH]nc(SCc2ccc(F)cc2)c(=O)[nH]1,0,0
CC(=O)Nc1ccccc1/C=C/c1ccc2c(C)cc(C)c(O)c2n1,0,0
CCC(NS(=O)(=O)c1ccc(Cl)c([N+](=O)[O-])c1)C12CC3CC(CC(C3)C1)C2 (configuration not stated),99,0
Cc1ccc(C(=O)N2CCC(n3c(-c4ccco4)nc4cccnc43)C2)cc1F (configuration not stated),72.0,0
O=C1/C(=C/c2ccccc2F)Sc2ccccc21,58.0,0
O=C(c1ccc(F)cc1)N1CCCCCC1,0,0
Cc1sc2cc(C(=O)N3CCOCC3)[nH]c2c1CN1CCOCC1,100.2,0
O=C(NCc1cnccn1)c1ccc(N2CCNC(c3ccccc3)C2)nc1 (configuration not stated),0,0
Cc1ccc(C(=O)Nc2c3c(nn2-c2cccc(C)c2C)CS(=O)(=O)C3)cc1,0,0
N=c1c2c(-c3ccccc3)c(-c3ccccc3)n(Cc3ccco3)c2ncn1Cc1ccco1,99.0,0
CCOC(=O)N1CCC(NC(=O)Cc2csc(NC(=O)c3ccc[nH]c3=O)n2)CC1,0,0
CN(C)CCn1c2c(c3ccccc31)CCCn1nnnc1-2,56,0
CC(=O)Nc1ccccc1NC(=O)Cc1ccc(Cl)cc1,0,95
Cc1c(Cl)cccc1NC(=O)N1CCC(c2cc(N)on2)CC1,0,0
CCN1CCc2ncnc(SCC(=O)Nc3ccc(Br)cc3)c2C1,0,0
Cc1ccc(CNC(=O)C2CCN(c3ccc(N4CCCCC4)nn3)CC2)cc1,0,0
Cc1nn(C)c2c(=O)n(CC(=O)NCc3cccc(C(F)(F)F)c3)ccc12,0,0
CCN1c2cc(C(=O)NCc3cccc(Cl)c3)ccc2C(=O)N2CCCCC21 (configuration not stated),0,0
CC(C)C(=O)Nc1cccc(I)c1,0,0
COc1ccc(-c2ccc(CN3C(CC(C)C)C(=O)N(Cc4cn(CC5CCCCC5)nn4)CCS3(=O)=O)cc2)cc1OC (configuration not stated),0,0
COc1cc(C(=O)N2CCC(CC(=O)NCc3cccnc3)CC2)cc(OC)c1OC,0,0
O=C(O)c1ccc(NCc2ccc3c(c2)OCO3)cc1,0,0
COc1ccc(Cl)cc1NC(=O)c1c(NCc2cccnc2)sc2c1CCCC2,79,0
SMILES,mHTT-CaM PPI inh,Pf apPOL inh
CCC1=NN(C(=O)c2ccc([N+](=O)[O-])cc2)C(O)(c2ccccc2)C1 (configuration not stated),0,0
Cc1cc(C(=O)Nc2nnc(-c3ccno3)o2)no1,0,0
COc1ccc(/C=C2\C(=O)Nc3ccc(Br)cc32)cc1OC,90.0,0
CCCC(=O)c1cc2c(cc1[N+](=O)[O-])OCCO2,0,0
Brc1ccc2c(c1)c1c3n2CCNC3CCC1 (configuration not stated),75.0,0
CS(=O)(=O)N(Cc1ccccc1)c1ccccc1C(=O)NCCSc1ccc(Cl)cc1,52,0
COc1cccc(C=C2Oc3cc(OC(=O)c4ccco4)ccc3C2=O)c1,0,0
CN1C(=O)c2ccc(NC(=O)Cc3ccc(Cl)cc3)cc2C1=O,0,0
CCN1CCN(Cc2ccc(N(CC)CC)cc2)CC1,68.8,0
CNC(=O)N1CCc2[nH]cnc2C1c1ccccn1 (configuration not stated),94,0
CN1CCc2cc(C(CNC(=O)c3ccccc3F)N3CCCCC3)ccc21 (configuration not stated),0,0
CCN1CCN(CCNC(=O)c2cc3cn(C4CCCC4)cc3s2)CC1,0,0
O=C(CC1Sc2ccccc2NC1=O)Nc1ccc(C(F)(F)F)cc1 (configuration not stated),0,0
C=CCOc1ccc(/C=c2\sc3nc(-c4ccccc4)nn3c2=O)cc1OC,0,0
c1cc(-c2nc3ccccc3[nH]2)nc(-c2nc3ccccc3[nH]2)c1,78,0
O=C(Cc1nc(-c2cccnc2)n[nH]1)Nc1ccc(F)c(F)c1,0,0
